# Source: PubChem
# Sampled rows, rich in hits. Any-hit rate of the full collection: about 6.5%.
# FMDV inh – blocks foot and mouth disease virus; FMDV antiviral cell-based qHTS; 410,000 compounds, 1.2% hits; Potency, µM (series often up to 57.9 µM), inactives show at the top dose activity change, negative = inhibition, usual class: inhibitors; AID 1159524; calls by dose curve; tested in HEK293T cells; further: read-out not given here; potency means the concentration at half of the fitted maximal effect; nearly all actives have a fitted effect of over 45% in size
# Lassa entry inh – blocks Lassa virus binding to or entry into cells; Potency, µM (top dose mostly 37.9 µM), without a hit: at the top dose activity change, negative = inhibition, usual class: inhibitors; 300,000 compounds, 1.2% hits; Lassa virus pseudotype entry inhibition, cell reporter; calls by dose curve; tested in HEK293 cells; further: potency means the concentration at half of the fitted maximal effect; nearly all actives have a fitted effect of over 50% in size
# Vaccinia Venus – vaccinia inhibition (Venus reporter); Vaccinia virus Venus reporter expression, fluorescence; Potency, µM (doses to about 36.5 µM), inactives show at the top dose activity change, negative = inhibition, hits mostly inhibitors; 330,000 compounds, 0.46% hits; AID 720580; calls by dose curve; tested in A549 cells; further: potency means the concentration at half of the fitted maximal effect; nearly all actives have a fitted effect of over 30% in size
# MARV entry inh – inhibitors of Marburg virus binding or cell entry; Potency, µM (series often up to 37.8 µM), for the others: top-dose activity change, negative = inhibition, most hits filed as inhibitors; Marburg virus pseudotyped entry inhibition, cell reporter; 300,000 compounds, 1.8% hits; calls by dose curve; tested in HEK293 cells; further: potency means the concentration at half of the fitted maximal effect
# Vaccinia mCherry – inhibitors of vaccinia virus infection (mCherry reporter signal). Vaccinia virus mCherry reporter infection, fluorescence. Potency, µM (series often up to 36.5 µM), inactives show at the highest dose activity change, negative = inhibition, usual class: inhibitors. 310,000 compounds, 0.63% hits. AID 720579; calls by dose curve; tested in A549 cells; further: potency means the concentration at half of the fitted maximal effect; nearly all actives have a fitted effect of over 35% in size
# HCMV antiviral – inhibitors of human cytomegalovirus. HFF cells, HCMV-luciferase reporter, 72 h; stronger effect = lower value. activity change, negative = inhibition, % at 57.5 µM. 410,000 compounds, 4.5% hits. AID 1259415; in the data active means activity change below about -60%; inconclusive means no clear call, values can overlap the other calls; inactive means above about -39%
#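 Luciferase read-out from HCMV-luciferase-infected HFFs (MOI 1 PFU/cell) 72 h post infection at 37C; compounds added after 16 h cell attachment; activity normalized between buffer-only basal and Salinomycin (10uM) inhibitor controls.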
# * = called active by the depositor; i = inactive; ? = inconclusive; . = no result shown; ! = not active in a repeat; [ ] = dose if it differs, or a comment. On the % scale 0 is the no-effect control and ±100 the full control effect.
SMILES,FMDV inh,Lassa entry inh,Vaccinia Venus,MARV entry inh,Vaccinia mCherry,HCMV antiviral
CCN(CC)C(=O)Cn1c(=O)n(-c2ccc(C)c(C)c2)c(=O)c2c(C)c(C(=O)N(CC)CC)sc21,-5%,-1%[46.1 µM],-6%,.,2%,7
O=C(/C=C/c1ccc2ccccc2n1)N1CCN(S(=O)(=O)c2ccc(F)cc2)CC1,?,.,.,.,.,-80*
N#CC(C#N)=C1C=CC=CN1/C(=C\c1ccco1)C(=O)c1ccccc1,?,?,?,25µM*,?,-100*
CCOC(=O)C(Cc1ccccc1)(Nc1ccccc1OC)C(O)c1ccc(C#N)cc1 (configuration not stated),.,.,.,.,.,-66*
O=C(NNc1ccccc1)c1ccc(Cl)c(Cl)c1,18%,?,-9%,7.1µM*,-9%,-77*
Cc1cccc(-n2ncc(C(=O)Nc3ccc4c(c3)OCO4)c2C2CCN(C(=O)OC(C)(C)C)CC2)c1,20%,1%[46.1 µM],-4%,.,-15%,?
Cc1cc(C)nc(OC(=O)c2ccc(Cl)cc2Cl)n1,.,.,.,.,.,-102*
Cc1ccc(C)c(CNC(=O)CN2C(=O)CSc3ccc(S(=O)(=O)N(C)C)cc32)c1,-4%,1%[46.1 µM],0%,.,-11%,-1
c1ccc(C[n+]2ccc3ccccc3c2)cc1,-27%,-4%,-12%,-15%,-20%,-25
CCOc1cc(/C=C2/C(=O)ON=C2C)cc(Br)c1O,?,.,6%,.,i,38
Cc1onc(-c2ccccc2)c1C(=O)Nc1ccc(Cl)c(S(=O)(=O)N2CCOCC2)c1,?,.,.,.,.,-103*
O=C1/C(=C\c2cccc(O)c2)SC(=S)N1Cc1ccccc1,0%,.,.,.,.,-74*
Cc1ccc(C2CC(=O)c3cnc(N4CCc5ccccc5C4)nc3C2)cc1 (configuration not stated),-5%,3.7µM*,.,-1%,.,56
COc1ccc(/C=C/C(=O)C23CC4CC(CC(C4)C2)C3)cc1CN1CCOCC1,?,?,-26%,?,-24%,-82*
O=C(Nc1ccc(Cl)cc1)c1cc2c(cc1O)[nH]c1ccccc12,?,?,?,7.9µM*,?,-81*
CCOc1ccc(CCNC(=O)C2CC(=O)N(CCc3ccccc3)C2)cc1OCC (configuration not stated),7%,0%[46.1 µM],-12%,-2%[46.1 µM],-14%,-72*
CCC1(C)Cc2nc3[nH]c(=S)n(-c4ccccc4)c(=O)c3cc2CO1 (configuration not stated),-29%,-2%,5%,-1%,-10%,-63*
COc1ccc(S(N)(=O)=O)cc1C(=O)OCC(=O)N1c2ccccc2NC(=O)C1(C)C,1%,-14%,-2%,23%[46.1 µM],i,-13
CCOC(=O)c1ccccc1NC(=O)N1CCN2CCCCC2C1 (configuration not stated),0%,-7%[46.1 µM],-7%,.,i,7
CCOc1ccccc1CN1CCNC(=O)C1CC(=O)NC1CCCCCCC1 (configuration not stated),11%,15%,-14%,-26%,-14%,-62*
Cc1ccc(S(=O)(=O)N2CCC([C@H](C#N)c3ccccc3)CC2)cc1,.,.,.,.,.,-12
Cc1ncc2c(c1CNS(=O)(=O)N(C)C)CCN(C(=O)c1c(F)cccc1F)C2,-5%,.,13%,.,-4%,.
C[C@H](NC(=O)c1nc[nH]c1C(=O)NCc1ccc(CNC(=O)OC(C)(C)C)cc1)c1ccccc1,32µM*,.,?,.,?,-14
O=C(Nc1ccc(Cl)cc1)C1=Cc2cc(Cl)ccc2OC1,?,8%,?,1%,-20%[1.46 µM],-24
COc1cc(COCC(O)CN2CCN(CCN3C(=O)c4cccc5cccc(c45)C3=O)CC2)cc(OC)c1OC (configuration not stated),?,-10%,?,?,-23%,-76*
SMILES,FMDV inh,Lassa entry inh,Vaccinia Venus,MARV entry inh,Vaccinia mCherry,HCMV antiviral
Cc1ccc(C)c(SCC(=O)NCC(c2ccco2)N2CCCCC2)c1 (configuration not stated),-29%,?,-4%,13µM*,i,?
Cc1cc(C)n(Cc2ccc(NC(=O)c3nn(C)cc3[N+](=O)[O-])cc2)n1,-28%,0%,-20%,-12%,?,-101*
CSc1nnc(-c2ccccc2)o1,61%,4%,-16%,1%,-38%,-1
CN1CC(C(=O)c2cccc(C(F)(F)F)c2)C(c2ccc(Cl)cc2)C1 (configuration not stated),?,?,-7%,?,i,-72*
CCn1cc(S(=O)(=O)c2ccc(C)cc2)c(=O)c2cc(F)c(N3CCCCCC3)cc21,-17%,4%[46.1 µM],?,.,?,11
CCOC(=O)N1CCC(NC(=O)CS(=O)(=O)Cc2nc(-c3cccc(Cl)c3)oc2C)CC1,-26%,.,.,.,.,-60*
Cc1cc(C)c(C(=O)/C=C/c2ccc3c(c2)OCO3)c(=O)[nH]1,5%,-22%,-3%,-19%[46.1 µM],-12%,-101*
O=C(Cn1cc(SCc2ccc(C(F)(F)F)cc2)c2ccccc21)N1CCCC1,8%,?,-26%,.,-26%,-23
Cc1ccccc1C(=O)NC(CC(C)C)C(=O)Nc1cccc(S(=O)(=O)N(C)C)c1 (configuration not stated),16%,.,-3%,.,-20%,7
Clc1ccc(Cn2ncc3c(N4CCN(c5ccccc5)CC4)ncnc32)cc1,13µM*,.,?,.,?,-102*
Cc1ccc(S(=O)(=O)N(Cc2ccccc2)c2ccccc2C(=O)N2CCCCC2)cc1,13%,?,-13%,10µM*,?,-28
COc1ccc2cc3c(N)nn(C(=O)c4ccc(OC)c(OC)c4)c3nc2c1,-13%,19%[46.1 µM],-9%,-12%[46.1 µM],0%,-38
O=C(c1ccc2c(=O)n(-c3ccccc3)c(=O)[nH]c2c1)N1CCCCC1,.,-19%,-13%,-18%,i,-66*
CC1CCN(C(=O)COc2ccc(Nc3ccccc3)cc2)CC1,-12%,-5%,6%,?,-2%,-74*
CC(=O)NC(NC(C)=O)c1cccc(OCc2ccccc2)c1,-15%,16%,-1%,-1%,i,-68*
Cc1cc(C)c(S(=O)(=O)Nc2ccc3c4c(cccc24)CC3)c(C)c1,6%,1µM*,?,?,?,-100*
CC(O)(c1ccccc1)c1nc(/C=C/c2ccccc2)cs1 (configuration not stated),-5%,.,1%,.,i,-8
CCC(C)NC(=O)c1cc2cc(S(=O)(=O)N3CCCCC3)ccc2n1C (configuration not stated),?,-9%[46.1 µM],-25%,.,i,-9
COc1ccc(C2=C(C)C(N3CCC(C(=O)NCc4ccco4)CC3)=NS2(=O)=O)cc1,-10%,?,-17%,.,-21%,-4
